# Laboratory results from PubChem BioAssay AID588342 (National Center for Advancing Translational Sciences (NCATS), 2011).
# Hit rate of the full screen: of about 360,000 compounds, about 25,000 (6.9%) were called active. About 9% were inconclusive and are not listed. Calls follow the shape of the dose curve; as a rule, active = well fitted inhibition curve with a large enough effect; inconclusive = small, poorly fitted or top-dose-only effect; inactive = flat fitted curve, though single readings scatter. The list comes from a sample in which actives are over-represented; it also holds similar structures and randomly drawn compounds. A call without a number means that no potency is given here.
# Target: Luciferin 4-monooxygenase (Photinus pyralis) (UniProt P08659)
# Sequence (P08659 whole entry, looked up): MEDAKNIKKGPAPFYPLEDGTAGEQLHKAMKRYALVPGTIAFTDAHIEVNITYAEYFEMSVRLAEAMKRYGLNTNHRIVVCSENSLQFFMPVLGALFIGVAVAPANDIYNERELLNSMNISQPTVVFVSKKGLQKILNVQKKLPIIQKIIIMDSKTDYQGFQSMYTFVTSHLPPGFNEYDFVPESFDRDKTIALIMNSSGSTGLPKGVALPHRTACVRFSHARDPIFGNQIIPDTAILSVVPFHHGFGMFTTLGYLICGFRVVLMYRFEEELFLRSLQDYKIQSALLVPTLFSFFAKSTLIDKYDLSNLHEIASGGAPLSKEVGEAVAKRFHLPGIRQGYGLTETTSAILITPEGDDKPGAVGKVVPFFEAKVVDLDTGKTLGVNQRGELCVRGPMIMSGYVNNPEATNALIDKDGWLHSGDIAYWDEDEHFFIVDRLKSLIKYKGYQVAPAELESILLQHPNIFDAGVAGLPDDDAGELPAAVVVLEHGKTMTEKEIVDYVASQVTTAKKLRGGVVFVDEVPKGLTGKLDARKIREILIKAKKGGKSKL
# Assay: qHTS profiling assay for firefly luciferase inhibitor/activator using purifed enzyme and Km concentrations of substrates (counterscreen for miR-21 project); also: nearly all actives have a fitted effect of over 55% in size
# Settings: purified FLuc, luminescence inhibition; series mostly up to 57.5 µM
# How it was run: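 Biochemical qHTS of compounds, final roughly 60 µM downward over six points, against 10 nM purified firefly luciferase using Km concentrations of substrates (10 uM D-luciferin, 10 uM ATP) in Tris acetate pH 7.5 buffer; luminescence output.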
# Potency is read from the fitted curve at half-maximal effect.
row,Compound,Potency
1,Cc1cc(C(=O)OCC(=O)Nc2nnc(C(C)C)s2)c2ccccc2n1,inactive
2,CCN(CCCNC(=O)c1cc2cc3cc(OC)ccc3nc2s1)c1ccccc1,inactive
3,COc1ccc(-c2nc(CN3CCC(C(=O)NCc4ccccc4)CC3)c(C)o2)cc1OC,inactive
4,Cn1nnc(NC(=S)NC(=O)c2ccccc2)n1,inactive
5,CCOC(=O)c1cc(-c2ccccc2)n(-c2cccc(C(=O)Nc3cc(OC)cc(OC)c3)c2)c1C,inactive
6,CCOC(=O)c1sc(NC(=O)c2ccncc2)nc1C,19 µM (active)
7,CC(=O)N/N=C(\C)c1ccc(Br)cc1Br,inactive
8,COC(=O)c1ccc(NC(=O)CCc2c(C)nc3c(c(C)nn3-c3ccc(C)cc3)c2C)cc1,inactive
9,COc1ccc(OCCCC(=O)Nc2cccc(S(=O)(=O)N3CCCCCC3)c2)cc1,inactive
10,CCN(CC)CCN1C(=O)C(=O)/C(=C(/O)c2cnn(-c3ccccc3)c2C)C1c1cccs1 (stereo unspecified),21.3 µM (active)
11,O=C(/C=C/c1ccc(Cl)cc1)Nc1ccc(Br)cn1,inactive
12,O=C(CC(O)(C(F)(F)F)C(F)(F)F)Nc1ccc(Cl)c(Cl)c1,inactive
13,CCc1ccc(NC(=O)CCCc2nnc3n(CCCOC)c(=O)c4sccc4n23)cc1,inactive
14,CCOC(=O)C1(Cc2ccccc2C)CCCN(S(C)(=O)=O)C1 (stereo unspecified),inactive
15,COc1ccc(C(=O)COC(=O)c2ccc3ccccc3n2)cc1,21.3 µM (active)
16,CC(=O)Nc1cc(C(=O)NCc2ccc(F)cc2)ccc1Sc1ccc(F)cc1,inactive
17,O=c1c2ccccc2nc2n1C(CSc1ccc(Cl)cc1)CN2 (stereo unspecified),inactive
18,CC(C)C(C)NC(=O)COc1ncnc2ccccc12 (stereo unspecified),inactive
19,COc1ccc(/C(N)=N/OC(=O)Cc2ccccc2)cc1,19 µM (active)
20,Cc1ccc(Cn2c(CCCNC(=O)C3CCCCC3)nc3ccccc32)cc1,inactive
21,O=S(=O)(c1ccc(C2CCCCC2)cc1)N1CCN(c2ccc(Cl)c(Cl)c2)CC1,inactive
22,CC(C)CCNC(=O)Cn1c(=O)oc2cc(S(=O)(=O)N3CC(C)CC(C)C3)ccc21 (stereo unspecified),inactive

row,Compound,Potency
1,CCc1ccc(NC(=O)COC(=O)c2cccs2)cc1,6.75 µM (active)
2,Cc1ccnc(NC(=O)CCNS(=O)(=O)c2ccc(C)c(C)c2)c1,4.78 µM (active)
3,Cc1ccc(NC(=O)CN(C)C(=O)c2cccc(S(=O)(=O)N3CCCC3)c2)cc1,inactive
4,O=C(NCc1cccc(CNC(=O)Nc2cccc(O)c2)c1)Nc1cccc(O)c1,inactive
5,O=C(c1ccc(NS(=O)(=O)c2ccc3[nH]c(=O)[nH]c3c2)cc1)N1CCCCC1,inactive
6,Cc1ccccc1-c1nc2scc(CCNC(=O)C(=O)Nc3ccc(F)cc3F)n2n1,inactive
7,CC(C)CNc1ncnc2c1nnn2C,inactive
8,O=C(CCSCc1ccccc1F)N1CCN(c2ccc(Cl)cc2)CC1,inactive
9,Cc1nn(C)cc1S(=O)(=O)N1CCN(c2ccc(F)cc2)CC1,inactive
10,COC(=O)c1ccc(/C=N/NC(=O)C(=O)N2CCCCCC2)cc1,inactive
11,Cc1cc(NC(=O)c2ccccc2C)no1,15.1 µM (active)
12,CSc1ccc(CCNC(=O)c2ccc3c(c2)nc2n3CCOC2)cc1,inactive
13,O=C(O)CC/C(=C\c1cc2c(cc1Br)OCO2)c1nc2ccccc2s1,inactive
14,Cc1cc(C)c(NC(=O)CCc2c(C)nc3c(c(C)nn3C(C)(C)C)c2C)c(C)c1,inactive
15,CC1CCN(C(=S)c2ccc(-c3ccc(Cl)cc3Cl)o2)CC1,12 µM (active)
16,CC(C)CNC(=S)Nc1ccc(F)cc1,inactive
17,Cc1cccc2c1N(CCOc1ccccc1)C(=O)C2=O,inactive
18,O=C(c1noc2c1CCCC2)N1CCc2ccccc2C1,16.9 µM (active)
19,COc1cc(/C=N\Nc2ccc([N+](=O)[O-])cn2)ccc1OCC(=O)O,inactive
20,Cc1cc(C)c(SCCc2ccncc2)c(C)c1,inactive
21,O=C(COC(=O)Cc1ccc(Br)cc1)Nc1ccc(N2CCOCC2)cc1,inactive
22,Cc1ccc(NC(=O)CNCc2ccccn2)cc1S(=O)(=O)N(C)C,inactive

row,Compound,Potency
1,Cc1cc(C)cc(NC(=O)NC2CCN(CC(=O)Nc3cccc(Cl)c3C)CC2)c1,inactive
2,c1ccc(CN=C2Nc3ccccc3CS2)nc1,12 µM (active)
3,COc1cccc(CNC(=O)Cn2ncn3c(cc4ccccc43)c2=O)c1,inactive
4,Cc1cccc(-n2ncc(C(=O)N3CCN(c4ccc(Cl)cc4)CC3)c2C2CCN(C(=O)OC(C)(C)C)CC2)c1,inactive
5,Cn1c(=O)c(C(=O)Nc2ncccn2)c(O)c2ccccc21,21.3 µM (active)
6,CCOc1ccc(OCC)c(NC(=O)CN(c2ccc(C)cc2)S(=O)(=O)c2c(C)n[nH]c2C)c1,inactive
7,O=C(Nc1nc2cc3c(cc2s1)OCCO3)c1cccc(S(=O)(=O)N2CCOCC2)c1,7.57 µM (active)
8,NC(=O)Cn1nc([N+](=O)[O-])nc1Oc1ccc(Br)cc1,inactive
9,COc1ccccc1NC(=O)CSc1oc(-c2ccco2)nc1S(=O)(=O)c1ccc(Br)cc1,inactive
10,COCCCNC(=S)N(CCN(C)C)Cc1cc2cc3c(cc2[nH]c1=O)OCCO3,inactive
11,COc1ccc(CNC(=O)CSc2nc3ccccc3nc2Cc2ccccc2)cc1,inactive
12,Nc1[nH]c(=S)nc2nc(-c3ccccc3)c(-c3ccccc3)nc12,inactive
13,Nc1nc(SCCOc2ccccc2)n[nH]1,inactive
14,CCOC(=O)C1(Cc2ccccc2C)CCCN(C(=O)CN2C(=O)CSC2=O)C1 (stereo unspecified),inactive
15,Cc1cc(NC(=O)CCS(=O)(=O)c2ccc(F)cc2)no1,inactive
16,COc1ccc(-c2onc(C)c2-c2ccc3c(c2)OCCO3)c(O)c1,inactive
17,CCN1CCC(N(Cc2ccc(F)cc2)C(=O)Nc2cc(C)ccc2C)CC1,inactive
18,Cn1c(Nc2cccc(Cl)c2)nc2ccccc21,26.9 µM (active)
19,COc1ccc2c(c1)CCc1c(C(=O)Nc3c(C)n(C)n(-c4ccccc4)c3=O)noc1-2,23.9 µM (active)
20,O=C1CCC(C(=O)N2CCN(c3ccccc3Cl)CC2)CN1CC1CCCCC1 (stereo unspecified),inactive
21,O=c1oc(-c2ccco2)nc2sc3c(c12)CCCCC3,0.675 µM (active)
22,COc1ccc([C@H]2CC(=O)C=C(/C=C/c3ccccc3)C2)cc1,inactive

row,Compound,Potency
1,COc1ccc(C2C(=O)N(C3CCCCCC3)CC(=O)N2CCc2ccc(Cl)cc2)cc1OC (stereo unspecified),inactive
2,Cc1cnc(NC(=O)c2ccc(Cl)nc2)s1,12 µM (active)
3,COc1cc2nc(SCC(=O)Nc3ccccc3F)n3nc(-c4ccccc4)nc3c2cc1OC,inactive
4,O=C(Nc1sc2c(c1-c1nc3ccccc3[nH]1)CCCC2)C1CC1,inactive
5,Cc1cccc(OCC(=O)N(Cc2ccc(C(C)C)cc2)Cc2ccco2)c1C,inactive
6,O=C(Nc1cccc2cccnc12)c1cccc2c(Br)cccc12,inactive
7,CC(=O)Nc1ccc(NC(=O)CSc2ncnc3c2cnn3Cc2ccccc2)cc1,inactive
8,C=CCn1c(SCC(N)=O)nnc1-c1cc2c(s1)CCC(CC)C2 (stereo unspecified),7.57 µM (active)
9,O=C(CCS(=O)(=O)c1ccccc1Cl)Nc1ccc(S(=O)(=O)Nc2ncccn2)cc1,inactive
10,CN1CCN(c2ccc(NC(=O)c3ccccc3)cc2)CC1,10.7 µM (active)
11,COc1cccc(NC(=O)CSc2nccn(-c3ccc4c(c3)OCCO4)c2=O)c1,inactive
12,CCOC(=O)c1[nH]c(C)c(C(=O)OCC(=O)N2c3ccccc3CC2C)c1C (stereo unspecified),inactive
13,Cc1ccc(OCC(=O)Nc2ccc3oc(=O)ccc3c2)cc1C,inactive
14,O=C(CNS(=O)(=O)c1ccc2c(c1)OCCCO2)N1CCN(c2ccc(F)cc2)CC1,inactive
15,Cc1c(NC(=O)Nc2ccc(F)c(Cl)c2)c(=O)n(-c2ccccc2)n1C,inactive
16,CCC(=O)Nc1ccc(C)cc1-c1nc2ccccc2n(Cc2ccccc2)c1=O,inactive
17,CC(C)Cn1c(=O)c2ccccc2n2c(-c3cccc(Cl)c3)nnc12,inactive
18,CC(=O)Nc1ccc(C(=O)Nc2nc(-c3cc(C)n(Cc4ccccc4)c3C)cs2)cc1,inactive
19,CCOc1ccc(NC(=O)c2ncoc2-c2ccco2)cc1,7.57 µM (active)
20,O=C(c1ccc(F)cc1)N1CCCC(c2nc(-c3cccs3)no2)C1 (stereo unspecified),inactive
21,CC(=O)Nc1ccccc1NC(=O)c1cc(C)cc(C)c1,inactive
22,CCOc1ccc(OCc2ccc(C(=O)N(C)c3ccccc3)o2)cc1,inactive

row,Compound,Potency
1,O=C(Nc1ccc(Br)cn1)c1ccc([N+](=O)[O-])cc1Cl,13.5 µM (active)
2,COc1ccc(NC(=O)c2cnc(Nc3ccc(C)c(Cl)c3)c3ccccc23)cc1OC,inactive
3,COc1cccc(C(=O)NNC(=O)/C=C/c2ccccc2)c1,inactive
4,CCN(c1ccccc1)S(=O)(=O)c1ccc(C(=O)Nc2nccs2)cc1,inactive
5,O=C(Nc1ccccc1N1CCCC1)c1ccc(F)c(S(=O)(=O)N2CCOCC2)c1,inactive
6,Cc1cc(C)cc(NS(=O)(=O)c2cc3c(cc2C)NC(=O)CO3)c1,inactive
7,CC(=O)Nc1ccc(NC(=O)CCCc2nc(-c3ccc(C(C)(C)C)cc3)no2)cc1,2.69 µM (active)
8,CCCCC(=O)Nc1ccc(C(=O)Nc2cc(C(F)(F)F)ccc2Cl)cc1,inactive
9,CCn1c(SCC(=O)NC2CCCC2)nnc1-c1ccoc1C,inactive
10,Cc1ccc(C(=O)CCC(=O)N(C)CC(=O)Nc2c(Cl)cccc2Cl)cc1,inactive
11,O=C(Oc1ccc(F)cc1)N1CCOCC1,inactive
12,CC(=O)N1CCN(CC(=O)Nc2ccc(C)c(F)c2)CC1,inactive
13,O=C(CSCc1cnn(-c2ccccc2)c1-n1cccc1)NCc1ccccc1Br,inactive
14,CC1CCCCC1NC(=O)COC(=O)Cc1ccc(Cl)cc1 (stereo unspecified),inactive
15,O=C(c1cccc(Br)c1)N1CCN(C2=NS(=O)(=O)c3ccccc32)CC1,inactive
16,COc1cc(/C=C(/NC(=O)c2ccccc2)C(=O)Nc2cccc(O)c2)c([N+](=O)[O-])cc1OC,inactive
17,CCN(CC)S(=O)(=O)c1ccc(NC(=O)CN(c2cccc(F)c2)S(C)(=O)=O)cc1,inactive
18,Nc1nc(COC(=O)CCC(=O)c2ccc(Cl)cc2)nc(Nc2ccccc2)n1,inactive
